# Assay results as given in PubChem BioAssay (NCI).
# Compounds without any hit were thinned out: in the full panel of roughly 83,000, 20% have a hit.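 Values shown are percent growth following 48 h exposure of cells in 96-well plates to a single concentration of compound; below 10 was considered active.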 A number with no mark means an inactive call. Active and inactive are the calls of the source.
# Tested on: HT29 colon
# Experiment: NCI-60 one-dose screen, 48 h (100 = growth as untreated, 0 = no growth, -100 = all killed)
# Settings: 10 µM unless noted
row,SMILES,growth
1,CCc1ccc(-c2ccc(Nc3ccccc3)nn2)cc1S(N)(=O)=O,68%
2,Cn1cccc1/C=C1/SC(=S)N(CCc2ccc(O)cc2)C1=O,94.9%
3,CN1CCN(CCOc2ccc(-c3cnc4c(-c5ccccc5F)cnn4c3)cc2)CC1,-38% (active)
4,O=c1c(CNc2ccc(S(=O)(=O)Nc3ncccn3)cc2)coc2ccccc12,110%
5,Cc1ccc(-c2nc([P+](c3ccccc3)(c3ccccc3)c3ccccc3)c(N3CCOCC3)o2)cc1,-0.839% (active)
6,O=C1OC(c2ccc(Cl)c(Cl)c2)=C/C1=C/c1cccc([N+](=O)[O-])c1,93.7%
7,COc1ccccc1-n1cnc(N)c1C(=O)c1cc(OC)c(OC)c(OC)c1,11.7%
8,COc1ccc2c(c1)C/C(=C\c1cc(-c3ccc4c(c3)OCO4)n[nH]1)C2=O,127%
9,CN(C)CCCC1(c2ccc(F)cc2)OCc2cc(-c3ccc(C(F)(F)F)nc3)ccc21 (stereo not drawn),64.8%
10,O=c1c(CNc2ccc(S(=O)(=O)Nc3nccs3)cc2)coc2ccccc12,101%
11,Cc1ccc2c(c1)c(-c1nc(-c3c[nH]c4ncccc34)cs1)cn2C,69%
12,CC1(C)C(=O)/C(=C\c2ccco2)C[C@]2(C)[C@H]3CC[C@@H]4[C@@H](C(=O)/C=C/c5ccco5)CC[C@@]4(C)[C@]3(C)CC[C@@H]12,75.7%
13,Cc1ccc(-c2nc([P+](c3ccccc3)(c3ccccc3)c3ccccc3)c(N3C[C@H]4C[C@H](C3)c3cccc(=O)n3C4)o2)cc1,92.3%
14,C=C(C)[C@@H]1CC[C@]2(CN)CC[C@]3(C)[C@H](CC[C@@H]4[C@@]5(C)CCC(=O)NC(C)(C)[C@@H]5CC[C@]43C)[C@@H]12,11.5%
15,Nc1c(Cl)cc(N=Nc2ccccc2)cc1Cl,100%
16,CC(=O)O[C@H]1CC[C@]2(C)[C@H]3C(=O)C=C4[C@@H]5C[C@](C)(C(=O)N6CCCNCC6)CC[C@]5(C)CC[C@@]4(C)[C@]3(C)CC[C@H]2C1(C)C,-63.5% (active)
17,CCCCCC1CCCCN1C(=O)OCC (stereo not drawn),101%
18,Cn1cc(-c2nc(-c3c[nH]c4ncccc34)cs2)c2cc(Br)ccc21,70.5%
19,O=C(N/N=C\c1ccccc1O)C1CC1,107%
20,COc1ccc(OCC(CO)N2CCN(c3ccccc3)CC2)cc1 (stereo not drawn),98.2%
21,Cn1cc(-c2nc(-c3c[nH]c4ncccc34)cs2)c2ccccc21,88.2%
22,CC1(C)CC[C@]2(C(=O)Nc3ccccn3)CC[C@]3(C)C(=CC[C@@H]4[C@@]5(C)C/C(=C/c6ccncc6)C(=O)C(C)(C)[C@@H]5CC[C@]43C)[C@@H]2C1,9.45% (active)
23,C=C(C)[C@@H]1CC[C@]2(C(=O)O)CC[C@]3(C)[C@H](CC[C@@H]4[C@@]5(C)C/C(=C/c6cccc(I)c6)C(=O)C(C)(C)[C@@H]5CC[C@]43C)[C@@H]12,9.1% (active)
24,Oc1cccc2oc(=S)[nH]c12,113%
25,CC(=O)O[C@H]1CC[C@@]2(C)C(=CC[C@@H]3[C@@H]2CC[C@]2(C)C(=O)N(O)C(=O)C[C@@H]32)C1,89.2%
26,COc1ccc2c(c1)c(-c1nc(-c3c[nH]c4ncccc34)cs1)cn2C,55.6%
27,O=C(O)c1cccc2c1Cc1cc([N+](=O)[O-])ccc1-2,112%
28,CCOc1ccc(NC(=O)c2ccccc2-c2ccccc2C(=O)O)cc1,107%
29,O=c1c2sc3ncc(Br)cc3c2ncn1-c1cccc(Cl)c1,71.5%

# Tested on: SNB-75 CNS
# Experiment: as above
# Settings: 10 µM unless noted
row,SMILES,growth
1,Cn1c(/C(C#N)=C/c2ccc3ccccc3c2)cc2ccccc21,15.3%
2,Cn1cc(-c2nc(-c3c[nH]c4ncccc34)cs2)c2cc(F)ccc21,31.6%
3,CC(=O)N1N=C(c2ccc(C)cc2)CC1c1ccc(Oc2ccc(Br)cc2)cc1 (stereo not drawn),73.7%
4,NC1=NN=C2N(N)C(=O)c3cnn(-c4ccccc4)c3N2c2nc(-c3ccccc3)cc(-c3ccccc3)c21,86.2%
5,Fc1ccc2nc(-c3cc(-c4ccc5c(c4)OCO5)n[nH]3)[nH]c2c1,35.6%
6,CN(C)c1ccc(-c2ccc(-c3ccc(C(=N)N)c(F)c3)s2)cc1,98.9%
7,Cc1c(C)c2c(c(C)c1NC(=O)CCCCCCC(=O)O)CCC(C)(CCCC(C)CCCC(C)CCCC(C)C)O2 (stereo not drawn),93.9%
8,Cc1cc(C)nc(NC(N)=NCCc2ccccc2)n1,23.7%
9,C=C(C)[C@@H]1CC[C@]2(C(=O)O)CC[C@]3(C)[C@H](CC[C@@H]4[C@@]5(C)C/C(=C/c6ccc(OC)cc6)C(=O)C(C)(C)[C@@H]5CC[C@]43C)[C@@H]12,27.2%
10,COc1ccc2[nH]cc(-c3nc(-c4c[nH]c5ncccc45)cs3)c2c1,19.5%
11,CCc1ccc(-c2ccc(Nc3ccccc3)nn2)cc1S(N)(=O)=O,123%
12,Cn1cccc1/C=C1/SC(=S)N(CCc2ccc(O)cc2)C1=O,41.2%
13,CN1CCN(CCOc2ccc(-c3cnc4c(-c5ccccc5F)cnn4c3)cc2)CC1,120%
14,O=c1c(CNc2ccc(S(=O)(=O)Nc3ncccn3)cc2)coc2ccccc12,79.4%
15,Cc1ccc(-c2nc([P+](c3ccccc3)(c3ccccc3)c3ccccc3)c(N3CCOCC3)o2)cc1,0.0247% (active)
16,O=C1OC(c2ccc(Cl)c(Cl)c2)=C/C1=C/c1cccc([N+](=O)[O-])c1,92.9%
17,COc1ccccc1-n1cnc(N)c1C(=O)c1cc(OC)c(OC)c(OC)c1,8.36% (active)
18,COc1ccc2c(c1)C/C(=C\c1cc(-c3ccc4c(c3)OCO4)n[nH]1)C2=O,55.1%
19,CN(C)CCCC1(c2ccc(F)cc2)OCc2cc(-c3ccc(C(F)(F)F)nc3)ccc21 (stereo not drawn),41.7%
20,O=c1c(CNc2ccc(S(=O)(=O)Nc3nccs3)cc2)coc2ccccc12,73.8%

row,SMILES,growth
1,Cc1ccc2c(c1)c(-c1nc(-c3c[nH]c4ncccc34)cs1)cn2C,91.2%
2,CC1(C)C(=O)/C(=C\c2ccco2)C[C@]2(C)[C@H]3CC[C@@H]4[C@@H](C(=O)/C=C/c5ccco5)CC[C@@]4(C)[C@]3(C)CC[C@@H]12,68.1%
3,Cc1ccc(-c2nc([P+](c3ccccc3)(c3ccccc3)c3ccccc3)c(N3C[C@H]4C[C@H](C3)c3cccc(=O)n3C4)o2)cc1,74.6%
4,C=C(C)[C@@H]1CC[C@]2(CN)CC[C@]3(C)[C@H](CC[C@@H]4[C@@]5(C)CCC(=O)NC(C)(C)[C@@H]5CC[C@]43C)[C@@H]12,85.5%
5,Nc1c(Cl)cc(N=Nc2ccccc2)cc1Cl,74%
6,CC(=O)O[C@H]1CC[C@]2(C)[C@H]3C(=O)C=C4[C@@H]5C[C@](C)(C(=O)N6CCCNCC6)CC[C@]5(C)CC[C@@]4(C)[C@]3(C)CC[C@H]2C1(C)C,80.1%
7,CCCCCC1CCCCN1C(=O)OCC (stereo not drawn),88.4%
8,Cn1cc(-c2nc(-c3c[nH]c4ncccc34)cs2)c2cc(Br)ccc21,80.5%
9,O=C(N/N=C\c1ccccc1O)C1CC1,98.1%
10,COc1ccc(OCC(CO)N2CCN(c3ccccc3)CC2)cc1 (stereo not drawn),97.4%
11,Cn1cc(-c2nc(-c3c[nH]c4ncccc34)cs2)c2ccccc21,77.6%
12,CC1(C)CC[C@]2(C(=O)Nc3ccccn3)CC[C@]3(C)C(=CC[C@@H]4[C@@]5(C)C/C(=C/c6ccncc6)C(=O)C(C)(C)[C@@H]5CC[C@]43C)[C@@H]2C1,91.6%
13,C=C(C)[C@@H]1CC[C@]2(C(=O)O)CC[C@]3(C)[C@H](CC[C@@H]4[C@@]5(C)C/C(=C/c6cccc(I)c6)C(=O)C(C)(C)[C@@H]5CC[C@]43C)[C@@H]12,-36.5% (active)
14,Oc1cccc2oc(=S)[nH]c12,86.4%
15,CC(=O)O[C@H]1CC[C@@]2(C)C(=CC[C@@H]3[C@@H]2CC[C@]2(C)C(=O)N(O)C(=O)C[C@@H]32)C1,75.8%
16,COc1ccc2c(c1)c(-c1nc(-c3c[nH]c4ncccc34)cs1)cn2C,76.1%
17,O=C(O)c1cccc2c1Cc1cc([N+](=O)[O-])ccc1-2,83.5%
18,CCOc1ccc(NC(=O)c2ccccc2-c2ccccc2C(=O)O)cc1,91.3%
19,O=c1c2sc3ncc(Br)cc3c2ncn1-c1cccc(Cl)c1,16.4%
